Reference: article PMC4552634, “A New Set of Chemical Starting Points with Plasmodium falciparum Transmission-Blocking Potential for Antimalarial Drug Discovery” (PLoS ONE, 2015)
Out of some 13,000 compounds screened, about 3,200 (25%) showed an effect of 50% or more. This is one part of the list.

The molecules below were run on P. falciparum stage V gametocytes. Details: 48 h, 5 µM; inhibitor.
Set-up: BacTiter-Glo ATP luminescence viability of purified stage V gametocytes in 384-well plates, per cent inhibition versus DMSO

SMILES | % Inhibition
CCNc1cc(CC)nc(Nc2ccc(C)cc2)n1 [TCMDC-133992] | -2.88%
Cn1cnc2nc(NCCc3ccccc3)nc(NCc3cccc4ccccc34)c21 [TCMDC-131862] | 52.06%
O=C1Nc2cccc3c2C1(CCCCN1CCC(c2c(-c4ccccc4)[nH]c4ccccc24)CC1)CCC3 (stereo not drawn) [TCMDC-140655] | 54.78%
Cc1ccc(S(=O)(=O)n2cc(-c3ccnc(N)c3)c3cc(Br)cnc32)cc1 [TCMDC-134306] | -5.282%
N#Cc1cccc(NC(=O)c2cccc(S(=O)(=O)NC3CCN(CC4CCCCC4)C3)c2)c1 (stereo not drawn) [TCMDC-132508] | 83.68%
c1ccc(CN2CCC(Nc3ccc(-c4cn[nH]c4-c4ccccn4)nc3)CC2)cc1 [TCMDC-138750] | 73.03%
CCc1cccc(-c2cc(=N)n(C)c3nc(N)[nH]c(=O)c23)c1 [TCMDC-137737] | -30.45%
Cc1cccc2nc(-c3cccc(-c4ccc(C(=O)NCCc5ccc(O)c(=O)[nH]5)cc4)c3)[nH]c12 [TCMDC-132490] | -25.23%
Cc1cc(CN2C(=O)C(c3ccccc3)(c3ccccc3)N=C2N)c(C(F)(F)F)o1 [TCMDC-132305] | 6.087%
O=S(=O)(NC1CCN(c2ccnc3cc(Cl)ccc23)C1)c1ccc(F)cc1 (stereo not drawn) [TCMDC-133654] | 5.841%
COc1ccc(CN(C)CCCOc2ccc(NC(=O)C=Cc3ccc(C(C)(C)C)cc3)cc2)cc1OC [TCMDC-138277] | -85.5%
COc1ccc(Cc2nc(N=C(N)Nc3ccccc3)ccc2OC)cc1 [TCMDC-138959] | 88.7%
NC1CCN(c2nc(NCCCc3ccc(O)cc3)nc(NCc3ccccc3-c3ccc(C(F)(F)F)cc3)n2)CC1 [TCMDC-133395] | 21.49%
O=C(N[C@@H](CC1CCCCC1)C(=O)NC1CC1)c1ccc(O)c(-c2cccc(C(F)(F)F)c2)c1 [TCMDC-140807] | 9.846%
Cc1cc(N(C)C)nc(Nc2ccc(NC(=O)c3cccc(F)c3)cc2)n1 [TCMDC-124724] | 10.45%
N#Cc1cccc(CN2CCCN(Cc3cccc(C(=O)Nc4ccc(Cl)cc4)c3)CC2)c1 [TCMDC-135962] | -1.409%
Clc1ccc(OC2CCC(Cn3ccnc3)(c3ccc(Cl)cc3Cl)CC2)c(Cl)c1 (stereo not drawn) [TCMDC-132089] | 67.21%
CC(C)CNCc1ccc(-c2ccc(CN(C(=O)NC3CCCCC3)C3CCN(Cc4ccccc4)CC3)cc2)cc1 [TCMDC-140635] | 103.7%
CC1CCc2c(C(=O)N3CCc4ccccc4C3)csc2C1 (stereo not drawn) [TCMDC-123624] | 13.04%
Cc1cc(NC(=O)Nc2ccc(C#N)cc2)c2ccccc2n1 [TCMDC-138956] | 16.86%
Cc1[nH]c(C)c(-c2ccc(OCc3ccccc3)cc2)c(=O)c1Br [TCMDC-138901] | 61.61%
O=C(Nc1ccc(Cl)c(C(F)(F)F)c1)NC1CCN(CCCCCNC(=O)C2CC2c2ccc(Cl)c(Cl)c2)CC1 (stereo not drawn) [TCMDC-136260] | 59.16%

SMILES | % Inhibition
COc1ccc(Br)cc1/C=C/C(=O)Nc1ccc(C2CCCN(C)C2)cc1 (stereo not drawn) [TCMDC-133712] | 9.818%
Nc1nc(N)c2cc3ccc(OCc4ccccc4)cc3nc2n1 [TCMDC-137967] | 109.1%
CC(=O)Nc1ccc(CN(C)C2CCN(c3cc(NC(=O)c4cccc(C)c4)ccn3)CC2)cc1 [TCMDC-134982] | -8.957%
Cc1cc(Nc2ccccc2)nc(NCCOc2ccccc2)n1 [TCMDC-137574] | 48.49%
Cc1[nH]c(C)c(-c2ccc(Oc3cc(Cl)cc(Cl)c3)cc2)c(=O)c1Br [TCMDC-137392] | 48.81%
O=C(/C=C/c1ccc(Cl)c(Cl)c1)NCCCCCCN1CCCN(C(=O)Nc2ccc(F)c(F)c2)CC1 [TCMDC-135938] | -42.76%
Cc1ccc(NC(=O)c2ccc(C(=O)NC3CCN(CC4CCCCC4)CC3)cc2)cc1 [TCMDC-136747] | -26.65%
O=[N+]([O-])c1ccc(C=NO)nc1 [TCMDC-131967] | 114.3%
O=C1c2ccccc2-n2c1nc1ccccc1c2=O [TCMDC-125859] | -11.25%
O=C(Nc1cccc(CCNCc2ccccc2)c1)Nc1cccc2ccccc12 [TCMDC-141912] | -6.517%
Nc1nccc(-c2ccc3c(-c4cccc(F)c4)cnc(N)c3c2)n1 [TCMDC-134545] | -1.877%
CC(=O)c1cccc(NC(=O)N2CCCN(CCCCCNC(=O)/C=C/c3ccc(Cl)c(Cl)c3)CC2)c1 [TCMDC-135752] | -19.76%
COc1cccc(-c2cccc(-c3ccc(NC(=O)c4ccc([N+](=O)[O-])o4)cc3)n2)c1 [TCMDC-124806] | 99.55%
Cc1nc2ccc(/C=C/C(=O)NC3CCC(CCN4CCc5ccc(C#N)cc5CC4)CC3)cc2[nH]1 (stereo not drawn) [TCMDC-139675] | -3.608%
COc1cc(NC(=O)/C=C/c2cc(F)cc(F)c2F)cc(OCCN2CCC(O)(c3ccccc3)CC2)c1 [TCMDC-140936] | -10.33%
Cc1ccc(CCNCC(O)c2cccc(C(F)(F)F)c2)cc1 (stereo not drawn) [TCMDC-131447] | 15.63%
CC1c2cccc(O)c2CCN1CCc1ccc(Cl)c(Cl)c1 (stereo not drawn) [TCMDC-138976] | -24.59%
O=C(NCCCCCN1CCC(c2c[nH]c3ccccc23)CC1)c1ccc(Cl)c(Cl)c1 [TCMDC-139112] | -15.31%
CCOC(=O)c1cc(C(=O)OC)c2ccccn12 [TCMDC-124299] | 4.818%
NCCCNc1nc(Nc2cccc(C(N)=O)c2)c2c(=O)[nH]ccc2n1 [TCMDC-135053] | 0.6256%
COc1c(C2CCN(CCCCNC(=O)c3ccc(-c4ccc(C#N)cc4)nc3)CC2)ccc2c1CCCC2 [TCMDC-134688] | -0.6168%
Cn1cnc(CCNC(=O)c2ccc(-c3cccc(-c4nc5cc(C(F)(F)F)ccc5[nH]4)c3)cc2)c1 [TCMDC-132493] | 1.105%

SMILES | % Inhibition
COc1ccc(-n2nc(C)c3c2NC(=O)CC3c2ccccc2OCc2ccc(F)cc2)cc1 (stereo not drawn) [TCMDC-124906] | 40.61%
CC(C)(C)c1ccc(CN2CCCCC(NC(=O)c3cc(-c4cccc(Cl)c4)cs3)C2)cc1 (stereo not drawn) [TCMDC-134468] | -11.91%
FC(F)(F)c1ccc2nccc(NN=Cc3ccccc3)c2c1 [TCMDC-142024] | -3.615%
CC(C)CCN1CCCN(Cc2ccc(C(=O)NCc3ccc(Cl)cc3)cc2)CC1 [TCMDC-136452] | -12.3%
CN1CCN(c2cc(-c3cccc(C(F)(F)F)c3)nc(-c3ccncc3)n2)CC1 [TCMDC-125413] | 29.7%
Cc1nn(CC(C)C)c2sc(C(=O)N3CCN(S(=O)(=O)c4ccc(C#N)cc4)CC3)cc12 [TCMDC-125045] | 90.92%
Cc1cnccc1/C=C/c1cccc(OCCN2CCc3ccc(S(C)(=O)=O)cc3CC2)c1 [TCMDC-135875] | 13.2%
COc1c(C2CCN(CCCCNC(=O)c3cccc(-c4ccc(C(F)(F)F)cc4)c3)CC2)ccc2c1CCCC2 [TCMDC-138701] | 48.96%
COc1ccccc1C1CCN(C2CCC(NC(=O)/C=C/c3ccc(C(F)(F)F)cc3)CC2)CC1 (stereo not drawn) [TCMDC-133487] | 28.53%
Cc1ccc(CNC(=O)c2cc3c(=O)n4ccccc4nc3n(CCCN3CCOCC3)c2=N)cc1 [TCMDC-125409] | 26.53%
COC(=O)c1c(NC(=O)c2cccc(C(F)(F)F)c2)sc2c1CCN(Cc1ccccc1)C2 [TCMDC-125828] | -72.37%
CCNc1cc(C(=O)N[C@@H](Cc2ccccc2)[C@H](O)CNC23CCC(CC2)C3)cc(N2CCCCS2(=O)=O)c1 [TCMDC-135371] | 58.44%
CC(C)COc1ccc(Cl)cc1Cc1ccc(-c2nc3ccc(Cl)cc3[nH]2)o1 [TCMDC-136546] | -3.56%
NC1=NC2(CCCC2)C(c2ccc(Cl)c(Cl)c2)C(N)=N1 (stereo not drawn) [TCMDC-137490] | 18.93%
O=C(Nc1ccccc1)N(Cc1ccccc1-c1cccc(CNCc2ccc3c(c2)OCO3)c1)C1CCN(Cc2ccccc2)CC1 [TCMDC-140582] | 47.74%
CN1CCN(S(=O)(=O)c2ccc3nccc(Nc4ccc(Oc5ccccc5)cc4)c3c2)CC1 [TCMDC-138691] | -22.54%
CC(C)C1C(O)=C(c2ccc3ccccc3c2)C(=O)N1CC1CCCCC1 (stereo not drawn) [TCMDC-141719] | 18.57%
COc1cccc(CN2CCCN(Cc3cccc(NC(=O)c4ccc(-c5ccccc5)cc4)c3)CC2)c1 [TCMDC-141847] | -61.09%
CN1CCN(c2ccnc3cc4c(cc23)N(C(=O)Nc2ccc3c(c2)CCCC3=O)CC4)CC1 [TCMDC-139372] | 0.5076%
OC1CCC(Nc2ccc3ncc(-c4ccc5ccccc5c4)n3n2)CC1 (stereo not drawn) [TCMDC-136691] | 25.44%
O=C(C=Cc1ccc(C(=O)Nc2ccc(C3=NCCN3)cc2)cc1)Nc1ccc(C2=NCCN2)cc1 [TCMDC-137212] | 61.27%
O=C(NC1CCC1)C1CCN(C(c2ccc(Cl)cc2)c2ccc(Cl)cc2)CC1 [TCMDC-135520] | 57.43%
